Consider 16 compounds from PubChem BioAssay (NCATS).

Records with an inconclusive call do not appear. Active and inactive are the calls of the source. Unless noted, the call rests on the fitted dose curve; in most records, active means well fitted curve in the direction sought with a large enough effect; inconclusive means small, poorly fitted or top-dose-only effect, or another doubt; inactive means no such curve, though single readings can be large; an effect the other way counts as inactive or inconclusive.

Assay [1] in a line: qHTS for Inhibitors of the Functional Ribonucleoprotein Complex (vRNP) of Lassa (LASV) Arenavirus: LASV Primary Screen - GLuc reporter signal (AID 1347082; calls by dose curve; tested in HEK293 reporter line; further: series mostly up to about 57 µM; nearly all actives have a fitted effect of over 60% in size).
A short description of assay [2]: qHTS for Inhibitors of the Functional Ribonucleoprotein Complex (vRNP) of Lassa (LASV) Arenavirus: Viability assay - alamar blue signal for LASV Primary Screen (AID 1347083; calls by dose curve; tested in HEK293 reporter line; further: series mostly up to about 57 µM; nearly all actives have a fitted effect of over 80% in size).
The nature of assay [3]: qHTS for Inhibitors of the Functional Ribonucleoprotein Complex (vRNP) of Lymphocytic Choriomeningitis Arenaviruses (LCMV): Viability assay - alamar blue signal for LCMV Primary Screen (AID 1347085; calls by dose curve; tested in HEK293 reporter line; further: series mostly up to about 57 µM; nearly all actives have a fitted effect of over 80% in size).
Assay [4] concerns the target Nucleoprotein (Lymphocytic choriomeningitis virus (strain Armstrong)) (UniProt P09992). Description: qHTS for Inhibitors of the Functional Ribonucleoprotein Complex (vRNP) of Lymphocytic Choriomeningitis Arenaviruses (LCMV): LCMV Primary Screen - GLuc reporter signal (AID 1347086; calls by dose curve; further: series mostly up to about 57 µM; nearly all actives have a fitted effect of over 70% in size).
A short description of assay [5]: qHTS of pediatric cancer cell lines to identify multiple opportunities for drug repurposing: Primary screen for TC32 cells (AID 1347089). Further: nearly all actives have a fitted effect of over 60% in size. Summed up: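 qHTS, TC32, 48 h drug treatment, CellTiter-Glo luminescence as a proxy for metabolically active cells; primary top concentration 46 µM (MIPE 11-pt, NPC 8-pt); confirmatory 11-pt.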
The nature of assay [6]: qHTS of pediatric cancer cell lines to identify multiple opportunities for drug repurposing: Primary screen for DAOY cells (AID 1347090). Further: series mostly up to about 46 µM; nearly all actives have a fitted effect of over 55% in size. Summed up:
(§1)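 Viability measured as metabolically active cells via CellTiter-Glo luminescence following 48 hours of compound exposure, 11-point dilutions in confirmatory testing. 500-1,000 cells/well plated 5 hours before dosing; controls were DMSO and 2.3 µM bortezomib.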

Assay [7] can be described thus: qHTS of pediatric cancer cell lines to identify multiple opportunities for drug repurposing: Primary screen for SJ-GBM2 cells (AID 1347091). In a few lines: as §1
The nature of assay [8]: qHTS of pediatric cancer cell lines to identify multiple opportunities for drug repurposing: Primary screen for A673 cells (AID 1347092). Further: nearly all actives have a fitted effect of over 45% in size. Summed up: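 Luminescence from CellTiter-Glo, taken after 15 min at room temperature, served as the proxy for metabolically active cells following 48 h treatment. Both potency and efficacy were taken from curves fitted to the titration data.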

Assay [9] in a line: qHTS of pediatric cancer cell lines to identify multiple opportunities for drug repurposing: Primary screen for SK-N-MC cells (AID 1347093). Further: series mostly up to about 46 µM. Summed up:
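Metabolically active cells were quantified by ATP-dependent luminescence (CellTiter-Glo, 15 min at room temperature) following 48 h treatment. Cells had been plated at 500-1,000 per well and settled for 5 h beforehand.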

Assay [10] can be described thus: qHTS of pediatric cancer cell lines to identify multiple opportunities for drug repurposing: Primary screen for BT-37 cells (AID 1347094). Further: series mostly up to about 57 µM. Summed up:
(§2)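 Cells seeded at 500-1,000 cells/well in growth media, rested 5 hours at 37 degrees C, 5% CO2, then dosed; MIPE compounds at 11-point (from 0.78 nM) and NPC at 8-point (from 0.59 nM) final concentrations. Viability by CellTiter-Glo luminescence after 48 hours.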

The nature of assay [11]: qHTS of pediatric cancer cell lines to identify multiple opportunities for drug repurposing: Primary screen for NB-EBc1 cells (AID 1347095). Summed up: as §2
A short description of assay [12]: qHTS of pediatric cancer cell lines to identify multiple opportunities for drug repurposing: Primary screen for U-2 OS cells (AID 1347096). Further: nearly all actives have a fitted effect of over 50% in size. In a few lines:
(§3)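 Viability after 48 h compound treatment at 37C, 500-1,000 cells/well, read as ATP luminescence with CellTiter-Glo. Primary screens used 11-point (MIPE, 0.78 nM-46 µM) or 8-point (NPC, 0.59 nM-46 µM) final concentrations; follow-up screens used 11-point dilutions.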

The nature of assay [13]: qHTS of pediatric cancer cell lines to identify multiple opportunities for drug repurposing: Primary screen for Saos-2 cells (AID 1347097). Further: nearly all actives have a fitted effect of over 40% in size. Summed up:
as §2

Assay [14] in a line: qHTS of pediatric cancer cell lines to identify multiple opportunities for drug repurposing: Primary screen for SK-N-SH cells (AID 1347098). Further: nearly all actives have a fitted effect of over 65% in size. Further: potency means the concentration at half of the fitted maximal effect. In a few lines: (§4)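 Cells (500-1,000/well) rested 5 h, then received compounds for 48 h; metabolically active cells were measured by CellTiter-Glo luminescence. Final concentrations spanned up to 46 µM (MIPE, 11-point) or 0.59 nM-46 µM (NPC, 8-point) in primary screens, 11-point in follow-ups.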

Assay [15] can be described thus: qHTS of pediatric cancer cell lines to identify multiple opportunities for drug repurposing: Primary screen for NB1643 cells (AID 1347099). Further: nearly all actives have a fitted effect of over 50% in size. Summed up:
as §2

Assay [16] can be described thus: qHTS of pediatric cancer cell lines to identify multiple opportunities for drug repurposing: Primary screen for LAN-5 cells (AID 1347100). In a few lines:
as §3

A short description of assay [17]: qHTS of pediatric cancer cell lines to identify multiple opportunities for drug repurposing: Primary screen for BT-12 cells (AID 1347101). Further: nearly all actives have a fitted effect of over 25% in size. In a few lines:
as §4

Assay [18] in a line: qHTS of pediatric cancer cell lines to identify multiple opportunities for drug repurposing: Primary screen for Rh18 cells (AID 1347102). Further: nearly all actives have a fitted effect of over 65% in size. In a few lines: as §3

Nucleoprotein (Lymphocytic choriomeningitis virus (strain Armstrong)), sequence (P09992 whole entry, looked up): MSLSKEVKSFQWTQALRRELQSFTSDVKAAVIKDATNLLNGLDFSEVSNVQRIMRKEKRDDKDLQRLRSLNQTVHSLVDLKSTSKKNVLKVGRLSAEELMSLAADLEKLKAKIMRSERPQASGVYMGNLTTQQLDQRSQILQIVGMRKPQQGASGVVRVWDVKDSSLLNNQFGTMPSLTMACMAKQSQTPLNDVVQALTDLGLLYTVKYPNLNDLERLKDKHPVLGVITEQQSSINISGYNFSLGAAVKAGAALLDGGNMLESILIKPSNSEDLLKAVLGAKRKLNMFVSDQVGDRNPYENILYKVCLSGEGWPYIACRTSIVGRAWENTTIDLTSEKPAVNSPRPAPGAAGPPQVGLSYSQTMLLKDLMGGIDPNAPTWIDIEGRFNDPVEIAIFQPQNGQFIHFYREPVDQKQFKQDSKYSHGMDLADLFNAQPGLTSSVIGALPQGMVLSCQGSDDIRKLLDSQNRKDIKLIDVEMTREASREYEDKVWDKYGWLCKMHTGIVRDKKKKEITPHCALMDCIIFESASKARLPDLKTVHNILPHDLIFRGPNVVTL

On to `CC(Cc1ccccc1)NCCCCl` (stereo not drawn), for which the Potency entry in assay [1], in assay [2], in [3], in assay [4], in [5] and in assay [6] was “inactive” each time. Further, the Potency entry in [7], in assay [8], in [9], in assay [10], in assay [11] and in [12] was “inactive” in each case. In addition, the Potency result in assay [13], in [14], in assay [15], in assay [16], in assay [17] and in [18] was “inactive” each time.
As for `COP(=O)(OC)OC=C(Cl)Cl`, the Potency result in assay [1], in assay [2], in assay [3], in [4], in assay [5] and in assay [6] was “inactive” in each case. In addition, the Potency result in assay [7], in [8], in [9], in assay [10], in assay [11] and in assay [12] was “inactive” in each case. In addition, the Potency result in assay [13], in [14], in assay [15], in [16], in assay [17] and in assay [18] was “inactive” throughout.
`Oc1c(Br)cc(Br)cc1Br`: the Potency entry in assay [1], in [2], in [3], in assay [4], in assay [5] and in [6] was “inactive” each time. For the same compound, the Potency entry in assay [7], in assay [8], in assay [9], in [10], in [11] and in [12] was “inactive” throughout. Besides, the Potency result in assay [13], in assay [14], in [15], in assay [16], in assay [17] and in [18] was “inactive” throughout.
Turning to `CC(CC(C(N)=O)(c1ccccc1)c1ccccc1)N(C)C` (stereo not drawn), the Potency entry in assay [1], in [2], in [3], in assay [4], in [5] and in assay [6] was “inactive” throughout. For the same compound, the Potency result in [7], in assay [8], in assay [9], in [10], in assay [11] and in assay [12] was “inactive” each time. In addition, the Potency entry in [13], in assay [14], in assay [15], in assay [16], in assay [17] and in assay [18] was “inactive” throughout.
Regarding `CNC[C@H](O)c1ccc(O)c(O)c1`, the Potency result in [1], in [2], in assay [3] and in assay [4] was “inactive” in each case.
For `Cc1c(Cl)c(=O)oc2cc(OP(=O)(OCCCl)OCCCl)ccc12`, the Potency entry in [1], in assay [2], in [3], in [4], in assay [5] and in [6] was “inactive” throughout. Moreover, the Potency entry in assay [7], in assay [8], in assay [9], in assay [10], in assay [11] and in assay [12] was “inactive” in each case. The Potency entry in assay [13], in assay [14], in [15], in assay [16], in assay [17] and in [18] was “inactive” in each case.
On to `COP(=S)(OC)Oc1ccc(S(N)(=O)=O)cc1`, for which the Potency entry in assay [1], in [2], in [3], in [4], in assay [5] and in [6] was “inactive” in each case. The Potency entry in [7], in [8], in [9], in assay [10], in [11] and in assay [12] was “inactive” throughout. Moreover, the Potency entry in assay [13], in assay [14], in [15], in [16], in assay [17] and in assay [18] was “inactive” each time.
Take `O=c1[nH]c2cc(Cl)ccc2n1C1CCNCC1`: the Potency result in assay [1], in assay [2], in assay [3], in assay [4], in assay [5] and in [6] was “inactive” in each case. Also, the Potency entry in assay [7], in assay [8], in assay [9], in [10], in assay [11] and in [12] was “inactive” throughout. The Potency result in [13], in [14], in assay [15], in assay [16], in assay [17] and in assay [18] was “inactive” in each case.
In the case of `COP(=S)(OC)Oc1ccc(Sc2ccc(OP(=S)(OC)OC)cc2)cc1`, the Potency result in [1], in [2], in assay [3], in assay [4], in assay [5] and in assay [6] was “inactive” throughout. Besides, the Potency result in [7], in assay [8], in assay [9], in [10], in [11] and in [12] was “inactive” throughout. For the same compound, the Potency result in assay [13], in [14], in [15], in [16], in assay [17] and in [18] was “inactive” in each case.
In the case of `CCOC(=O)c1cncn1C(C)c1ccccc1` (stereo not drawn), the Potency entry in assay [1], in assay [2], in assay [3], in assay [4], in assay [5] and in assay [6] was “inactive” throughout. For the same compound, the Potency result in assay [7], in [8], in assay [9], in [10], in assay [11] and in [12] was “inactive” each time. Besides, the Potency entry in [13], in assay [14], in assay [15], in [16], in assay [17] and in assay [18] was “inactive” in each case.
For the compound `C[N+](C)(C)CCOC(=O)C(O)(c1ccccc1)c1ccccc1`, the Potency entry in assay [1], in [2], in assay [3], in [4], in assay [5] and in assay [6] was “inactive” in each case. Also, the Potency result in assay [7], in assay [8], in assay [9], in assay [10], in assay [11] and in assay [12] was “inactive” in each case. For the same compound, the Potency result in assay [13], in [14], in assay [15], in [16], in assay [17] and in assay [18] was “inactive” each time.
As to `O=c1[nH]c2cc(C(F)(F)F)c(N3CCOCC3)cc2n(CP(=O)(O)O)c1=O`, the Potency result in assay [1], in [2], in assay [3] and in assay [4] was “inactive” in each case.
Consider `ClCc1cccc(Cl)c1`, for which the Potency entry in [1], in assay [2], in assay [3], in assay [4], in assay [5] and in [6] was “inactive” each time. The Potency entry in assay [7], in assay [8], in assay [9], in assay [10], in assay [11] and in [12] was “inactive” throughout. Besides, the Potency entry in assay [13], in [14], in assay [15], in [16], in [17] and in assay [18] was “inactive” in each case.
`COCC(=O)N(c1c(C)cccc1C)C(C)C(=O)OC` (stereo not drawn): the Potency result in [1], in assay [2], in [3], in assay [4], in assay [5] and in [6] was “inactive” each time. The Potency entry in [7], in assay [8], in assay [9], in assay [10], in assay [11] and in assay [12] was “inactive” each time. For the same compound, the Potency entry in [13], in assay [14], in assay [15], in [16] and in assay [18] was “inactive” in each case.
Turning to `COc1ccc2[nH]cc(CCN(C(C)C)C(C)C)c2c1`, the Potency entry in assay [1], in [2], in assay [3], in [4], in [5] and in assay [6] was “inactive” each time. Also, the Potency entry in assay [7], in assay [8], in assay [9], in assay [10], in assay [11] and in [12] was “inactive” in each case. Moreover, the Potency result in assay [13], in assay [15], in [16], in [17] and in [18] was “inactive” in each case. Further, the Potency in assay [14] was 36.1 µM (active).
As for `ClCCCN1CCN(c2cccc(Cl)c2)CC1`, the Potency entry in [1], in [2], in [3], in [4], in assay [5] and in assay [6] was “inactive” throughout. The Potency result in [7], in assay [8], in assay [9], in assay [10], in [11] and in assay [12] was “inactive” each time. Also, the Potency entry in assay [13], in assay [14], in assay [16], in assay [17] and in [18] was “inactive” each time.
